± gives the uncertainty stated by the source.
system: U87; assay: cell viability relative to vehicle control; higher = less growth inhibition (less active); details: 10 µM; 72 h
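Note: viable cell number estimated from Alamar Blue fluorescence read at 560/90, part of a single-dose primary screen of an FDA-approved drug library.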

SMILES	cell viability [%]
C#C[C@]1(O)CC[C@H]2[C@@H]3CCc4cc(O)ccc4[C@H]3CC[C@@]21C	102 ± 2.1
COc1ccc2c(c1)c(CC(=O)O)c(C)n2C(=O)c1ccc(Cl)cc1 [Indomethacin]	105.6 ± 0.41
Fc1ccc([C@@H]2CCNC[C@H]2COc2ccc3c(c2)OCO3)cc1	104.5 ± 1
C=CC1=C(C(=O)O)N2C(=O)[C@@H](NC(=O)/C(=N\OCC(=O)O)c3csc(N)n3)[C@H]2SC1	103.9 ± 0.8
Clc1ccc2c(c1)CCc1cccnc1C2=C1CCNCC1	101.5 ± 0.94
O=C(O)C[C@H](O)C[C@H](O)/C=C/c1c(C2CC2)nc2ccccc2c1-c1ccc(F)cc1	28.6 ± 3.1
CNCC[C@H](Oc1cccc2ccccc12)c1cccs1 [Duloxetine]	104 ± 1.9
CC1(C)O[C@@H]2[C@@H](CO[C@@]3(COS(N)(=O)=O)OC(C)(C)O[C@@H]23)O1	129 ± 2
c1ccc(-c2ccc(C(c3ccccc3)n3ccnc3)cc2)cc1 (configuration not stated)	101 ± 1.2
CC(C(=O)O)c1ccc(CC2CCCC2=O)cc1 (configuration not stated)	99.3 ± 2.7
CN(C)CCN(Cc1ccccc1)c1ccccn1	96.4 ± 2.6
O=C(c1ccccc1)c1ccc2n1CCC2C(=O)O (configuration not stated) [Ketorolac Tromethamine]	101.2 ± 0.98
Clc1ccc(CO/N=C(\Cn2ccnc2)c2ccc(Cl)cc2Cl)c(Cl)c1	103 ± 3.9
NC(=O)N1c2ccccc2CC(=O)c2ccccc21 [Trileptal]	102 ± 2.4
COc1cc2c(cc1OC)C(=O)C(CC1CCN(Cc3ccccc3)CC1)C2 (configuration not stated) [Donepezil]	99.1 ± 1.4
Oc1ccc(C2CNCCc3c2cc(O)c(O)c3Cl)cc1 (configuration not stated)	103 ± 2.8
CNCCCCOc1ccccc1Cc1ccccc1 [Bifemelane]	96.1 ± 9.1

From the supplement of paper PMC3898565
